Test results reported in PubChem BioAssay (NCI).
The panel holds about 83,000 compounds, 20% with a hit somewhere; the sample as a whole holds those more often.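 Values shown are percent growth following 48 h exposure of cells in 96-well plates to a single concentration of compound; below 10 was considered active.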 Active and inactive are the calls of the source.

Experiments:
Assay in all cases: NCI-60 one-dose screen, 48 h (100 = growth as untreated, 0 = no growth, -100 = all killed)
[1] = system: NCI-H23 lung; settings: 10 µM unless noted
[2] = system: NCI-H226 lung; settings: 10 µM unless noted
[3] = system: NCI-H322M lung; settings: 10 µM unless noted
[4] = system: NCI-H460 lung; settings: 10 µM unless noted
[5] = system: HOP-92 NSCLC; settings: 10 µM
[6] = system: NCI-H522 lung; settings: 10 µM
[7] = system: A549/ATCC NSCLC; settings: 10 µM unless noted
[8] = system: 786-0 renal; settings: 10 µM unless noted
[9] = system: COLO 205 colon; settings: 10 µM unless noted

Measured: growth

Cc1ccc(C(C)C)c(OCc2ccc(C(=O)N/N=C/c3cccc(O)c3O)cc2)c1
inactive: [1] 25.9% | [2] 68.1% | [3] 43.1% | [4] 12.5% | [5] 37.9% | [6] 47.4% | [7] 52.9% | [8] 16% | [9] 16.3%

CCCC(=O)NNc1[nH]c(-c2ccc(OC)cc2)cc1C(=O)OCC
active: [9] 1.42%
inactive: [1] 95.4% | [2] 104% | [3] 35.2% | [4] 120% | [5] 72.9% | [6] 91.1% | [7] 110% | [8] 96.6%

O=C(/C=C/c1c[nH]c2ccccc12)c1cc2ccccc2o1
inactive: [1] 97.2% | [2] 100% | [3] 99.7% | [4] 107% | [5] 83.2% | [6] 79.8% | [7] 89.5% | [8] 86.6% | [9] 130%

CCCCCCCCc1ccc(CCC(N)(CO)CO)cc1
inactive: [1] 68.9% | [2] 94.3%
active: [3] 3.56% | [4] 0.54% | [5] -5.83% | [6] -51.7% | [7] 0.665% | [8] -44.2% | [9] -87.5%

CCCCCCCCCCCCc1ccc([N+](CC)(CC)CC)cc1
inactive: [1] 17.6% | [2] 59.3% | [3] 88.5% | [4] 44% | [5] 40.9% | [6] 33.8% | [7] 61.1% | [8] 65.6% | [9] 20.3%

CCN(CC)CCCNc1c2ccc(Cl)cc2nc2ccc(OC)cc12
active: [1] -34.9% | [2] -6.37% | [3] -18.9% | [4] 1.68% | [5] -27.8% | [6] -52% | [7] -32.4% | [8] 9.99% | [9] -72.3%

COc1ccc(CN2C(=O)/C(=C\C(=O)c3ccc(OCCN4CCCC4)cc3)c3ccccc32)cc1
inactive: [1] 83.8% | [2] 87.8% | [3] 97.6% | [4] 94.4% | [5] 54.4% | [6] 31.9% | [7] 97.2% | [8] 85.7% | [9] 83.9%

CC(=O)Nc1nc(C)c(C(=O)NN)s1
active: [5] 3.84%
inactive: [1] 103% | [2] 92.1% | [3] 96% | [4] 115% | [6] 97.5% | [7] 101% | [8] 93% | [9] 108%

C=C(NC(=O)[C@H](C(C)C)N(C)c1cccc2[nH]ccc12)C(=O)OC
inactive: [1] 99.8% | [2] 97.5% | [3] 100% | [4] 103% | [5] 99.5% | [6] 87.3% | [7] 96.5% | [8] 95.9% | [9] 132%

O=C(Nc1cccc2[nH]c(C(F)(F)F)nc12)c1ccc(F)cc1
active: [5] -9.1%
inactive: [1] 83.7% | [2] 86.1% | [3] 101% | [4] 55% | [6] 51.3% | [7] 72.8% | [8] 91.9% | [9] 95.1%

CCOC(=O)C1=C(c2ccccc2)NC(=O)NC1CN1C(=O)c2ccccc2C1=O (stereo not given)
inactive: [1] 93.9% | [2] 105% | [3] 118% | [4] 105% | [5] 72.9% | [6] 108% | [7] 127% | [8] 102% | [9] 116%

COC(=O)c1ccc(C(=Nc2ccc(N(C)C(=O)CN3CCN(C)CC3)cc2)c2c(O)[nH]c3ccc(C(=O)OC)cc23)cc1
inactive: [1] 35.4% | [2] 33% | [3] 47.3% | [4] 43.7% | [5] 51.1% | [6] 19% | [7] 35.6% | [8] 36.4% | [9] 21.8%

Clc1ccc(N/N=C/c2ccccn2)nc1
active: [1] 6.51% | [2] -12.3% | [4] 3.11% | [8] 7.14%
inactive: [3] 23.6% | [5] 39.7% | [6] 37.5% | [7] 11.2% | [9] 13.6%

COc1ccc(Cn2cc3c(c2-c2ccc(OC)cc2)CCc2cnoc2-3)cc1
inactive: [3] 43.5% | [5] 55.2% | [6] 11.1% | [7] 22% | [8] 30.3%
active: [1] 6.98% | [2] 9.5% | [4] 0.836% | [9] -32.4%

CC1(C)C(O)NC(Cl)=C(C#N)C1(C#N)C#N (stereo not given)
inactive: [1] 92.2% | [2] 135% | [3] 130% | [4] 113% | [5] 141% | [6] 91.5% | [7] 103% | [8] 95.6% | [9] 118%

c1cc[c]([Bi]([c]2ccccc2)[c]2ccccc2)cc1
inactive: [1] 93.9% | [2] 95.8% | [3] 88% | [4] 96.2% | [5] 74.1% | [6] 104% | [7] 102% | [8] 94% | [9] 105%

Brc1c(-c2ccncc2)nc2n1CCS2
inactive: [1] 113% | [2] 93.4% | [3] 107% | [4] 103% | [5] 73.9% | [6] 76.5% | [7] 94.1% | [8] 26.3% | [9] 120%

Clc1ccc(N/N=C(/c2ccccc2)c2ccccn2)nc1
inactive: [1] 29.7% | [2] 27.1% | [3] 39.8% | [4] 28.8% | [5] 51% | [6] 60.8% | [7] 32% | [8] 37.6% | [9] 25%

COC(=O)c1ccc2[nH]c(O)c(C(=Nc3ccc(N(C)C(=O)CN4CCN(C)CC4)cc3)c3ccc(C)cc3)c2c1
inactive: [3] 19.8% | [5] 38.7%
active: [1] -9.95% | [2] 5.6% | [4] -43.1% | [6] -33.6% | [7] -30.2% | [8] -85.1% | [9] -61.2%

Cc1sc(NC(=O)c2ccc(C(C)(C)C)cc2)c(C(=O)O)c1C
inactive: [1] 62.9% | [2] 92.3% | [3] 97.3% | [4] 50.9% | [5] 66.3% | [6] 56.3% | [7] 24.4% | [8] 73.8% | [9] 55.6%

COc1cc2c(cc1OC)C(Cc1cc(OC)c(OC)cc1[N+](=O)[O-])=NCC2
inactive: [1] 67.5% | [2] 88.7% | [3] 94.9% | [4] 64.8% | [5] 48.5% | [6] 82.6% | [7] 90% | [8] 87.6% | [9] 94.9%

CC(=O)c1nn(-c2ccc(C)cc2)cc1C(=O)c1cc2c(ccc3ccccc32)oc1=O
inactive: [1] 91.2% | [2] 90.1% | [3] 91.5% | [4] 100% | [5] 77.6% | [6] 81.5% | [7] 96.8% | [8] 93.4% | [9] 107%

CCCCCCCCCCCCCCCCCC1=NCCN1CS(=O)(=O)O
active: [4] -79.1% | [7] -8.05%
inactive: [1] 87.5% | [2] 87.5% | [3] 15.5% | [5] 38.5% | [6] 84.5% | [8] 74.5% | [9] 29.2%

O=S(=O)(O)CCI
inactive: [1] 102% | [2] 95.9% | [3] 101% | [4] 104% | [5] 103% | [6] 103% | [7] 114% | [8] 106% | [9] 111%

CC1Cc2cc(F)ccc2-n2cccc21 (stereo not given)
inactive: [1] 98.5% | [2] 154% | [3] 100% | [4] 98.7% | [5] 73.8% | [6] 101% | [7] 104% | [8] 111% | [9] 94.6%

Nc1cc(N)c2nc(NCCc3ccc(Cl)c(Cl)c3)cnc2c1
active: [3] -3.74% | [5] -54.9% | [9] 5.65%
inactive: [1] 63.8% | [2] 61.4% | [4] 71.9% | [6] 17.3% | [7] 71.1% | [8] 37.5%

CCCC(=O)NNc1[nH]c(-c2cc(OC)c(OC)c(OC)c2)cc1C(=O)OCC
inactive: [1] 107% | [2] 103% | [3] 145% | [4] 123% | [5] 84.8% | [6] 105% | [7] 115% | [8] 92.5% | [9] 34.3%

Cc1c(CN(C)C)cc(C(C)C)cc1C(C)C
inactive: [1] 102% | [2] 93.5% | [3] 129% | [4] 111% | [5] 129% | [6] 85% | [7] 101% | [8] 103% | [9] 131%

COc1ccc(Cn2cc3c(c2-c2ccc(O)cc2)CCc2cnoc2-3)cc1
active: [4] 1.39% | [9] -17.6%
inactive: [1] 20.5% | [2] 24.1% | [3] 18.8% | [5] 93.1% | [6] 35.7% | [7] 32.3% | [8] 28.9%

O=C1C(=O)c2ccccc2C(O)=C1CCCc1ccc(Oc2ccccc2)cc1
inactive: [1] 75% | [2] 46.5% | [3] 62.2% | [4] 32.7% | [5] 54.5% | [6] 57.9% | [7] 82.2% | [8] 37.5% | [9] 111%
